# Assay results taken from the supplement of paper PMC8728848.
# This excerpt belongs to a sample that is enriched for the strongest signals.
# B1: Pbx1CASH domain (Cryptococcus neoformans) (protein)
# chain: MDETKPLWGNPRADGISLACKDSIVERNVVYDATDGAIVLFGSAGSTVKNNHVYARTRVILGGINLVDYEPWDGDYTNVKVHHNHLYALGRYFKVGIVIGPASWSDDTESVVHSASVTDNEFSGGYWGYGIVVASAKNFEVLRNKVIWDGEQGVARFSGVPGS
# Experiments:
# Test in all cases: glycan array binding signal (z-score within array); higher = stronger binding
# Conditions in all cases: glycan notation: IUPAC condensed, linker removed
# [1] = molecular target: Fuc(a1-2)Gal(b1-3)GalNAc(b1-3)Gal
# In short: (§1)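 Columns mapping to the same glycan were averaged after glycan names were converted to IUPAC-condensed notation. The data come from 3228 arrays in the Consortium for Functional Glycomics database, limited to those with an available protein sequence. Binding is reported as a within-array Z-score averaged across arrays of one protein sequence and across linkers.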
# [2] = molecular target: Fuc(a1-2)Gal(b1-3)GalNAc(b1-3)Gal(a1-4)Gal(b1-4)Glc
# In short: as §1
# [3] = molecular target: Fuc(a1-2)Gal(b1-3)GlcNAc(b1-3)[Gal(b1-4)GlcNAc(b1-6)]Gal(b1-4)Glc
# In short: as §1
# [4] = molecular target: Fuc(a1-2)Gal(b1-4)[Fuc(a1-3)]GlcNAc(b1-3)GalNAc
# In short: as §1
# [5] = molecular target: Fuc(a1-2)[Gal(a1-3)]Gal(b1-4)GlcNAc(b1-2)Man(a1-3)[Fuc(a1-2)[Gal(a1-3)]Gal(b1-4)GlcNAc(b1-2)Man(a1-6)]Man(b1-4)GlcNAc(b1-4)[Fuc(a1-6)]GlcNAc
# In short: as §1
# [6] = molecular target: Fuc(a1-2)[GalNAc(a1-3)]Gal(b1-4)[Fuc(a1-3)]GlcNAc
# In short: as §1
# [7] = molecular target: Fuc(a1-3)[Gal(b1-4)]GlcNAc(b1-2)Man(a1-3)[Fuc(a1-3)[Gal(b1-4)]GlcNAc(b1-2)Man(a1-6)]Man(b1-4)GlcNAc(b1-4)[Fuc(a1-6)]GlcNAc
# In short: as §1
# [8] = molecular target: Fuc(a1-3)[Gal(b1-4)]GlcNAc(b1-3)Gal(b1-3)[Fuc(a1-4)]GlcNAc
# In short: as §1
# [9] = molecular target: Fuc(a1-3)[Gal(b1-4)]GlcNAc6S
# In short: as §1
# [10] = molecular target: Gal(a1-2)Gal
# In short: as §1
# [11] = molecular target: Gal(a1-3)Gal(b1-3)GlcNAc
# In short: as §1
# [12] = molecular target: Gal(a1-3)Gal(b1-3)GlcNAc(b1-3)GalNAc
# In short: as §1
# [13] = molecular target: Gal(a1-3)Gal(b1-4)GlcNAc(b1-6)GalNAc
# In short: as §1
# [14] = molecular target: Gal(b1-2)Gal
# In short: as §1
# [15] = molecular target: Gal(b1-3)GalNAc(a1-3)[Fuc(a1-2)]Gal(b1-4)Glc
# In short: as §1
# [16] = molecular target: Gal(b1-3)GalNAc(b1-3)Gal(a1-4)Gal(b1-4)Glc
# In short: as §1
# [17] = molecular target: Gal(b1-3)GlcNAc(b1-6)[Gal(b1-3)]GalNAc
# In short: as §1
# [18] = molecular target: Gal(b1-3)[Neu5Ac(a2-6)]GalNAc
# In short: as §1
# [19] = molecular target: Gal(b1-4)GlcNAc(b1-2)Man
# In short: as §1
# [20] = molecular target: Gal(b1-4)GlcNAc(b1-3)Gal(b1-4)GlcNAc(b1-2)Man(a1-3)[Gal(b1-4)GlcNAc(b1-3)Gal(b1-4)GlcNAc(b1-2)Man(a1-6)]Man(b1-4)GlcNAc(b1-4)GlcNAc
# In short: as §1
# [21] = molecular target: Gal(b1-4)GlcNAc(b1-3)Gal(b1-4)GlcNAc(b1-3)Gal(b1-4)GlcNAc(b1-2)Man(a1-3)[Gal(b1-4)GlcNAc(b1-3)Gal(b1-4)GlcNAc(b1-3)Gal(b1-4)GlcNAc(b1-2)Man(a1-6)]Man(b1-4)GlcNAc(b1-4)GlcNAc
# In short: as §1
# [22] = molecular target: Gal(b1-4)GlcNAc(b1-3)Gal(b1-4)GlcNAc(b1-3)Gal(b1-4)GlcNAc(b1-3)Gal(b1-4)GlcNAc(b1-3)Gal(b1-4)GlcNAc(b1-2)Man(a1-3)[Gal(b1-4)GlcNAc(b1-3)Gal(b1-4)GlcNAc(b1-3)Gal(b1-4)GlcNAc(b1-3)Gal(b1-4)GlcNAc(b1-3)Gal(b1-4)GlcNAc(b1-2)Man(a1-6)]Man(b1-4)GlcNAc(b1-4)[Fuc(a1-6)]GlcNAc
# In short: as §1
# [23] = molecular target: Gal(b1-4)GlcNAc(b1-3)Gal(b1-4)GlcNAc(b1-3)[Gal(b1-4)GlcNAc(b1-3)Gal(b1-4)GlcNAc(b1-6)]GalNAc
# In short: as §1
# [24] = molecular target: Gal(b1-4)GlcNAc(b1-3)Gal(b1-4)GlcNAc(b1-6)[Gal(b1-3)]GalNAc
# In short: as §1
# [25] = molecular target: GalNAc(b1-4)GlcNAc
# In short: as §1
# [26] = molecular target: GalNAc3S(b1-4)GlcNAc
# In short: as §1
# [27] = molecular target: Glc(a1-4)Glc
# In short: as §1
# [28] = molecular target: GlcA(b1-6)Gal
# In short: as §1
# [29] = molecular target: GlcNAc(a1-4)Gal(b1-3)GlcNAc
# In short: as §1
# [30] = molecular target: GlcNAc(a1-4)Gal(b1-4)GalNAc
# In short: as §1
# [31] = molecular target: GlcNAc(a1-6)Gal(b1-4)GlcNAc
# In short: as §1
# [32] = molecular target: GlcNAc(b1-2)Man(a1-3)[GlcNAc(b1-2)Man(a1-6)]Man(b1-4)GlcNAc(b1-4)GlcNAc
# In short: as §1
# [33] = molecular target: GlcNAc(b1-3)Gal(b1-4)GlcNAc(b1-3)Gal(b1-4)GlcNAc(b1-2)Man(a1-3)[GlcNAc(b1-3)Gal(b1-4)GlcNAc(b1-3)Gal(b1-4)GlcNAc(b1-2)Man(a1-6)]Man(b1-4)GlcNAc(b1-4)GlcNAc
# In short: as §1
# [34] = molecular target: GlcNAc(b1-3)Gal(b1-4)GlcNAc(b1-6)[GlcNAc(b1-3)Gal(b1-3)]GalNAc
# In short: as §1
# [35] = molecular target: GlcNAc(b1-3)Gal(b1-4)GlcNAc(b1-6)[GlcNAc(b1-3)]Gal(b1-4)GlcNAc
# In short: as §1
# [36] = molecular target: GlcNAc(b1-3)Man
# In short: as §1
# [37] = molecular target: Kdn(a2-3)Gal(b1-3)GlcNAc
# In short: as §1
# [38] = molecular target: Man(a1-3)[Man(a1-6)]Man(a1-6)[Man(a1-3)]Man
# In short: as §1
# [39] = molecular target: Man(a1-3)[Man(a1-6)]Man(b1-4)GlcNAc(b1-4)GlcNAc
# In short: as §1
# [40] = molecular target: Man(b1-4)GlcNAc
# In short: as §1
# [41] = molecular target: Neu5Ac(a2-3)Gal
# In short: as §1
# [42] = molecular target: Neu5Ac(a2-3)Gal(b1-3)GlcNAc6S
# In short: as §1
# [43] = molecular target: Neu5Ac(a2-3)Gal(b1-4)GlcNAc(b1-2)Man
# In short: as §1
# [44] = molecular target: Neu5Ac(a2-3)Gal(b1-4)GlcNAc(b1-3)Gal(b1-3)GlcNAc
# In short: as §1
# [45] = molecular target: Neu5Ac(a2-3)Gal(b1-4)GlcNAc(b1-3)Gal(b1-4)GlcNAc(b1-2)Man(a1-3)[Neu5Ac(a2-3)Gal(b1-4)GlcNAc(b1-3)Gal(b1-4)GlcNAc(b1-2)Man(a1-6)]Man(b1-4)GlcNAc(b1-4)GlcNAc
# In short: as §1
# [46] = molecular target: Neu5Ac(a2-3)Gal(b1-4)GlcNAc(b1-3)Gal(b1-4)GlcNAc(b1-3)Gal(b1-4)GlcNAc(b1-2)Man(a1-3)[Neu5Ac(a2-3)Gal(b1-4)GlcNAc(b1-3)Gal(b1-4)GlcNAc(b1-3)Gal(b1-4)GlcNAc(b1-2)Man(a1-6)]GalNAc
# In short: as §1
# [47] = molecular target: Neu5Ac(a2-6)Gal(b1-4)Glc
# In short: as §1
# [48] = molecular target: Neu5Ac(a2-6)Gal(b1-4)GlcNAc
# In short: as §1
# [49] = molecular target: Neu5Ac(a2-6)Gal(b1-4)GlcNAc(b1-2)Man(a1-6)[Gal(b1-4)GlcNAc(b1-2)Man(a1-3)]Man(b1-4)GlcNAc(b1-4)GlcNAc
# In short: as §1
# [50] = molecular target: Neu5Ac(a2-6)Gal(b1-4)GlcNAc(b1-3)Gal(b1-4)GlcNAc(b1-3)Gal(b1-4)GlcNAc(b1-2)Man(a1-3)[Neu5Ac(a2-6)Gal(b1-4)GlcNAc(b1-3)Gal(b1-4)GlcNAc(b1-3)Gal(b1-4)GlcNAc(b1-2)Man(a1-6)]GalNAc
# In short: as §1
# [51] = molecular target: Neu5Gc(b2-6)Gal(b1-4)GlcNAc
# In short: as §1
binder,measurement,setting,value
B1,glycan array binding signal (z-score),[1],1.37
same,glycan array binding signal (z-score),[2],0.581
same,glycan array binding signal (z-score),[3],0.324
same,glycan array binding signal (z-score),[4],2.39
same,glycan array binding signal (z-score),[5],-0.277
same,glycan array binding signal (z-score),[6],-0.042
same,glycan array binding signal (z-score),[7],-0.469
same,glycan array binding signal (z-score),[8],0.08
same,glycan array binding signal (z-score),[9],0.01
same,glycan array binding signal (z-score),[10],-0.625
same,glycan array binding signal (z-score),[11],-0.681
same,glycan array binding signal (z-score),[12],-0.095
same,glycan array binding signal (z-score),[13],-0.006
same,glycan array binding signal (z-score),[14],-0.215
same,glycan array binding signal (z-score),[15],0.601
same,glycan array binding signal (z-score),[16],0.926
same,glycan array binding signal (z-score),[17],1.3
same,glycan array binding signal (z-score),[18],-0.674
same,glycan array binding signal (z-score),[19],0.337
same,glycan array binding signal (z-score),[20],5.46
same,glycan array binding signal (z-score),[21],3.17
same,glycan array binding signal (z-score),[22],-0.419
same,glycan array binding signal (z-score),[23],4.67
same,glycan array binding signal (z-score),[24],2.73
same,glycan array binding signal (z-score),[25],-0.736
same,glycan array binding signal (z-score),[26],-0.852
same,glycan array binding signal (z-score),[27],-0.667
same,glycan array binding signal (z-score),[28],-0.6
same,glycan array binding signal (z-score),[29],-0.187
same,glycan array binding signal (z-score),[30],0.311
same,glycan array binding signal (z-score),[31],-0.894
same,glycan array binding signal (z-score),[32],0.233
same,glycan array binding signal (z-score),[33],4.67
same,glycan array binding signal (z-score),[34],0.647
same,glycan array binding signal (z-score),[35],1.15
same,glycan array binding signal (z-score),[36],0.12
same,glycan array binding signal (z-score),[37],-0.869
same,glycan array binding signal (z-score),[38],-0.5
same,glycan array binding signal (z-score),[39],0.022
same,glycan array binding signal (z-score),[40],-0.348
same,glycan array binding signal (z-score),[41],-0.64
same,glycan array binding signal (z-score),[42],0.698
same,glycan array binding signal (z-score),[43],2.55
same,glycan array binding signal (z-score),[44],-0.104
same,glycan array binding signal (z-score),[45],2.42
same,glycan array binding signal (z-score),[46],3.29
same,glycan array binding signal (z-score),[47],-0.412
same,glycan array binding signal (z-score),[48],-0.348
same,glycan array binding signal (z-score),[49],-0.843
same,glycan array binding signal (z-score),[50],3.13
same,glycan array binding signal (z-score),[51],2.35
